Measurements from ChEMBL document CHEMBL1961873, “Compounds: GSK PKIS; Assays: Nanosyn kinase panel” (2012).

What was measured:
[1] = target: Protein kinase C gamma type (Homo sapiens) (UniProt P05129); details: at 1 µM;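 note: each value is an averaged percent inhibition of the enzyme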
[2] = target: T1, Protein kinase C iota type (Homo sapiens) (UniProt P41743); details: at 0.1 µM
T1 sequence (whole entry): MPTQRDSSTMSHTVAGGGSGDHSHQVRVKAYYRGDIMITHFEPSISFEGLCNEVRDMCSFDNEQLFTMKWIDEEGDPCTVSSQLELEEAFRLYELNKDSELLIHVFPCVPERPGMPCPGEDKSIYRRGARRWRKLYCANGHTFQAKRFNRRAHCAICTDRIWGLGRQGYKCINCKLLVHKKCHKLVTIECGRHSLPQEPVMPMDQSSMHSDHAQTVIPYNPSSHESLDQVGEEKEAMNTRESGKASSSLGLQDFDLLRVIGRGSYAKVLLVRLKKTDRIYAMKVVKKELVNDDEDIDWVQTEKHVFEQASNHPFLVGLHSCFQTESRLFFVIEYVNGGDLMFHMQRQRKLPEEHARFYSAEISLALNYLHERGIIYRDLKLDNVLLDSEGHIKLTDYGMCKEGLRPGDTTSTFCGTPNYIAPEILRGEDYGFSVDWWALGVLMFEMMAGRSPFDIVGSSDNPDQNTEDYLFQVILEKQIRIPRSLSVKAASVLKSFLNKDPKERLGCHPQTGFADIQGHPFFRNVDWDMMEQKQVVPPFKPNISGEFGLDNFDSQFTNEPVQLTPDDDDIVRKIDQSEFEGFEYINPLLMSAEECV

[3] = target: T1, Protein kinase C iota type (Homo sapiens); details: at 1 µM
[4] = target: Protein kinase C theta type (Homo sapiens) (UniProt Q04759); details: at 0.1 µM
[5] = target: Protein kinase C theta type (Homo sapiens) (UniProt Q04759); details: at 1 µM
[6] = target: Protein kinase C beta type (Homo sapiens) (UniProt P05771); details: at 0.1 µM
[7] = target: Protein kinase C beta type (Homo sapiens) (UniProt P05771); details: at 1 µM
[8] = target: T2, Serine/threonine-protein kinase D1 (Homo sapiens) (UniProt Q15139); details: at 0.1 µM
T2 sequence (whole entry): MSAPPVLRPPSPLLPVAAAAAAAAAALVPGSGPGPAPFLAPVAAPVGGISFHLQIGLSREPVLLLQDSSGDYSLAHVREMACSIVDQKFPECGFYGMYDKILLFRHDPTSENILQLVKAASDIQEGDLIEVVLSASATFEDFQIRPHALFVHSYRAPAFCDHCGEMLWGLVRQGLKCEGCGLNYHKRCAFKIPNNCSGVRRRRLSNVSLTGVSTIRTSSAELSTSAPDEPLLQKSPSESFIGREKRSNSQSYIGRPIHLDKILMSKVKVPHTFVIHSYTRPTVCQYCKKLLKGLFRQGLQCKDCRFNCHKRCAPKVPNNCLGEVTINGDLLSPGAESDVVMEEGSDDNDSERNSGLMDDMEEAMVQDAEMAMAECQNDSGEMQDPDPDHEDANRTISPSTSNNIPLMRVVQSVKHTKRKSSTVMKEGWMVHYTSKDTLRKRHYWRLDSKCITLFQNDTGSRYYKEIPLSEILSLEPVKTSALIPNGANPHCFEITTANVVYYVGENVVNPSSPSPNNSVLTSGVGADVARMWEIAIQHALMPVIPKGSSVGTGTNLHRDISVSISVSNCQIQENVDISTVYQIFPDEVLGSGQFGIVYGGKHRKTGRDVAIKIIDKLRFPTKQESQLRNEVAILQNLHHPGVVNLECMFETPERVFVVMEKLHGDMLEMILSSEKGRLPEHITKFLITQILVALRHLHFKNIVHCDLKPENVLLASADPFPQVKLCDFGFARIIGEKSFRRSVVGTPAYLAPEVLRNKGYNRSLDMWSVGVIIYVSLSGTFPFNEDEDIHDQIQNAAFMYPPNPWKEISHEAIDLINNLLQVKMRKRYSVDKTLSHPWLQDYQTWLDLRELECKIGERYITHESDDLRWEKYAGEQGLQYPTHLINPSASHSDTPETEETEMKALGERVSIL

[9] = target: T2, Serine/threonine-protein kinase D1 (Homo sapiens); details: at 1 µM
[10] = target: T3, Serine/threonine-protein kinase D2 (Homo sapiens) (UniProt Q9BZL6); details: at 0.1 µM
T3 sequence (whole entry): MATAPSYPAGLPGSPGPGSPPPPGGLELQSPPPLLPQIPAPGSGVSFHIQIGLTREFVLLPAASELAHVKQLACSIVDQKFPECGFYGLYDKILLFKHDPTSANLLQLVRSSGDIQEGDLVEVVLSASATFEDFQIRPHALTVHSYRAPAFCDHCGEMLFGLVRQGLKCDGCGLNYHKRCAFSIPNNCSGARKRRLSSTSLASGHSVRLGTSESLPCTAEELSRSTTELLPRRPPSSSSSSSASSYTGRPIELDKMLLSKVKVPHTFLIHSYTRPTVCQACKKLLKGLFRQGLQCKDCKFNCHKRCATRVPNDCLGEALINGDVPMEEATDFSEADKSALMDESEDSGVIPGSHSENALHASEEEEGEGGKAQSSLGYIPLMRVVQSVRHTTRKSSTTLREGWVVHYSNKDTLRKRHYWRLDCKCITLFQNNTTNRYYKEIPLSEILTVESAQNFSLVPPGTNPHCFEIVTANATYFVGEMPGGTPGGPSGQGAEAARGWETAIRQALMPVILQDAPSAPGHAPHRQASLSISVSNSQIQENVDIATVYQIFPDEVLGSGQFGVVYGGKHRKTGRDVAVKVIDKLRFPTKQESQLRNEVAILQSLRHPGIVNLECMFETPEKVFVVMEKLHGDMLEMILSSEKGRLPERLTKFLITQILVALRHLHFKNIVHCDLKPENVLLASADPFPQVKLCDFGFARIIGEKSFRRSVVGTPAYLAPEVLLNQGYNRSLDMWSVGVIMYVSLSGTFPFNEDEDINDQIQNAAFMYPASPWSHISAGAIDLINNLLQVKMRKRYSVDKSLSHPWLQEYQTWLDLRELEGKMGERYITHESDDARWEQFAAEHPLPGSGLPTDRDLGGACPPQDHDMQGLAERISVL

[11] = target: T3, Serine/threonine-protein kinase D2 (Homo sapiens); details: at 1 µM
[12] = target: T4, Serine/threonine-protein kinase D3 (Homo sapiens) (UniProt O94806); details: at 0.1 µM
T4 sequence (whole entry): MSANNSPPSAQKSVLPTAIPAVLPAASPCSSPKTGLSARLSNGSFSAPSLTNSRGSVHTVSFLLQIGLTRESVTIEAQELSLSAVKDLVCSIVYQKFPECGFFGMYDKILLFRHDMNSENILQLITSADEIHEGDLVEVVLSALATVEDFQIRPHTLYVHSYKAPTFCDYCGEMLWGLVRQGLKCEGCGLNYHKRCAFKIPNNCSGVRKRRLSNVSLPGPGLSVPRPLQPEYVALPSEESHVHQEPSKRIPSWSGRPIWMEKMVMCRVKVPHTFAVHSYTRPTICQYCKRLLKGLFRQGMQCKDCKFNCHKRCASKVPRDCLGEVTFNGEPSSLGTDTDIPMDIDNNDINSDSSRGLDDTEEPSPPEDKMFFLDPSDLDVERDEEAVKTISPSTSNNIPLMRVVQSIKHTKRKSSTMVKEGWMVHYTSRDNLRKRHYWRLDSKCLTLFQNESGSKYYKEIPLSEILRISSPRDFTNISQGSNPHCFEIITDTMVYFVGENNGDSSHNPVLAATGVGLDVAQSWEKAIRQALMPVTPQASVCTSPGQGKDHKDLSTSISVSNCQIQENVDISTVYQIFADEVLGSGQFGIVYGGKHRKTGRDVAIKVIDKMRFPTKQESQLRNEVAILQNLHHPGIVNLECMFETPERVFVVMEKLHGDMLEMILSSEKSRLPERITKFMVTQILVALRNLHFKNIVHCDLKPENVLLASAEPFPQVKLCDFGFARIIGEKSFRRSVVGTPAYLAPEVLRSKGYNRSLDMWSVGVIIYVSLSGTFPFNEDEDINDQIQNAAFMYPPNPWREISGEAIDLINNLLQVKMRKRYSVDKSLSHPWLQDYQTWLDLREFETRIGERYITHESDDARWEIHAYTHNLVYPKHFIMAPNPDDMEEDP

[13] = target: T4, Serine/threonine-protein kinase D3 (Homo sapiens); details: at 1 µM
[14] = target: T5, cGMP-dependent protein kinase 1 (Homo sapiens) (UniProt Q13976); details: at 0.1 µM
T5 sequence (whole entry): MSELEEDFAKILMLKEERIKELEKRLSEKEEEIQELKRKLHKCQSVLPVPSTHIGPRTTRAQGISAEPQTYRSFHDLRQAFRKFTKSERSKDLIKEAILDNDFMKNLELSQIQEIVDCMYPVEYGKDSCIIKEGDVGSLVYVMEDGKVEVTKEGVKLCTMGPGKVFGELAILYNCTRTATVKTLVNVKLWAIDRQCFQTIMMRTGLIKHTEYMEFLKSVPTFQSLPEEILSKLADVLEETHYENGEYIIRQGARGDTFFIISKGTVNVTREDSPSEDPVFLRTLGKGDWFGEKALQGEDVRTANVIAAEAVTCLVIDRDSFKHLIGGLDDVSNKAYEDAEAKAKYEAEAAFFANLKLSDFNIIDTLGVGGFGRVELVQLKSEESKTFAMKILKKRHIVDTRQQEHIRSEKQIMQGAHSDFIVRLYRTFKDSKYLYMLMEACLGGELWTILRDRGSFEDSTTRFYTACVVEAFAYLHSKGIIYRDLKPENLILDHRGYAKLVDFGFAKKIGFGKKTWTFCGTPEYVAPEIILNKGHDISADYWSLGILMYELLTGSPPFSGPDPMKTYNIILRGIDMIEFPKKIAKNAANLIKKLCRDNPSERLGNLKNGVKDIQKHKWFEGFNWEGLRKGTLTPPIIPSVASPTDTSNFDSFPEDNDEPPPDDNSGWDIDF

[15] = target: T5, cGMP-dependent protein kinase 1 (Homo sapiens); details: at 1 µM
[16] = target: T6, cGMP-dependent protein kinase 2 (Homo sapiens) (UniProt Q13237); details: at 0.1 µM
T6 sequence (whole entry): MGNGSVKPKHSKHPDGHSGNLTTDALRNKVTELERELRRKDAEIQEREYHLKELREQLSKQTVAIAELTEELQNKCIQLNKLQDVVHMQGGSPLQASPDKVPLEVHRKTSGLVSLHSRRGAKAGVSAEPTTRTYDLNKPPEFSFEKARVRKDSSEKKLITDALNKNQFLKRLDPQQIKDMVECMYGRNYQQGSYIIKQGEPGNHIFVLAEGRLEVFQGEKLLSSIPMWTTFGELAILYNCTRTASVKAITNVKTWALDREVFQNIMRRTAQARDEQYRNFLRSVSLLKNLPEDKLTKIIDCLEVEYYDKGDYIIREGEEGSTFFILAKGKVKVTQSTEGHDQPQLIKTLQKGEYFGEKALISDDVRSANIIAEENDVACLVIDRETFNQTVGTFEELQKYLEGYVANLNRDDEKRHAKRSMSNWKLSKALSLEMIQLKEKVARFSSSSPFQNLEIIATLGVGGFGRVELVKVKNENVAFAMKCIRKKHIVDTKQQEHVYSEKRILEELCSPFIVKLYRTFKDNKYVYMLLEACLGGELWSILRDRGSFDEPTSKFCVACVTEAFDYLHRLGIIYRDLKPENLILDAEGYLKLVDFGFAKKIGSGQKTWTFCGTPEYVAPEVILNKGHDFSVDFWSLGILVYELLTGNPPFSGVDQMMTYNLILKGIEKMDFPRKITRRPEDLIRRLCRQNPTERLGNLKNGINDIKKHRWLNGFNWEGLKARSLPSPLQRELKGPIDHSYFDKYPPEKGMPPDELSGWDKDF

[17] = target: T6, cGMP-dependent protein kinase 2 (Homo sapiens); details: at 1 µM
[18] = target: T7, cAMP-dependent protein kinase catalytic subunit PRKX (Homo sapiens) (UniProt P51817); details: at 0.1 µM
T7 sequence (whole entry): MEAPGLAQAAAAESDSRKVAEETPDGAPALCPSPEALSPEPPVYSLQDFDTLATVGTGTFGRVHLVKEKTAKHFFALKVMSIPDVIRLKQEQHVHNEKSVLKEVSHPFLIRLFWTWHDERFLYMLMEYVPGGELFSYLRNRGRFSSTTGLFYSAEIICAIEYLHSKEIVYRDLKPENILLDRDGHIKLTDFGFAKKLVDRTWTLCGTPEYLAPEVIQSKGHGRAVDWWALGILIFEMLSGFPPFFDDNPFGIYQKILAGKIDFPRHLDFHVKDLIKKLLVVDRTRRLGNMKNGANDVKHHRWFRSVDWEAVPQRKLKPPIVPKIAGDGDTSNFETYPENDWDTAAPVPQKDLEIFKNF

[19] = target: T7, cAMP-dependent protein kinase catalytic subunit PRKX (Homo sapiens); details: at 1 µM
[20] = target: Rho-associated protein kinase 1 (Homo sapiens) (UniProt Q13464); details: at 0.1 µM;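 note: values are mean percent inhibition of ROCK1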
Rho-associated protein kinase 1 (Homo sapiens), sequence (Q13464 2-1354 limits assumed): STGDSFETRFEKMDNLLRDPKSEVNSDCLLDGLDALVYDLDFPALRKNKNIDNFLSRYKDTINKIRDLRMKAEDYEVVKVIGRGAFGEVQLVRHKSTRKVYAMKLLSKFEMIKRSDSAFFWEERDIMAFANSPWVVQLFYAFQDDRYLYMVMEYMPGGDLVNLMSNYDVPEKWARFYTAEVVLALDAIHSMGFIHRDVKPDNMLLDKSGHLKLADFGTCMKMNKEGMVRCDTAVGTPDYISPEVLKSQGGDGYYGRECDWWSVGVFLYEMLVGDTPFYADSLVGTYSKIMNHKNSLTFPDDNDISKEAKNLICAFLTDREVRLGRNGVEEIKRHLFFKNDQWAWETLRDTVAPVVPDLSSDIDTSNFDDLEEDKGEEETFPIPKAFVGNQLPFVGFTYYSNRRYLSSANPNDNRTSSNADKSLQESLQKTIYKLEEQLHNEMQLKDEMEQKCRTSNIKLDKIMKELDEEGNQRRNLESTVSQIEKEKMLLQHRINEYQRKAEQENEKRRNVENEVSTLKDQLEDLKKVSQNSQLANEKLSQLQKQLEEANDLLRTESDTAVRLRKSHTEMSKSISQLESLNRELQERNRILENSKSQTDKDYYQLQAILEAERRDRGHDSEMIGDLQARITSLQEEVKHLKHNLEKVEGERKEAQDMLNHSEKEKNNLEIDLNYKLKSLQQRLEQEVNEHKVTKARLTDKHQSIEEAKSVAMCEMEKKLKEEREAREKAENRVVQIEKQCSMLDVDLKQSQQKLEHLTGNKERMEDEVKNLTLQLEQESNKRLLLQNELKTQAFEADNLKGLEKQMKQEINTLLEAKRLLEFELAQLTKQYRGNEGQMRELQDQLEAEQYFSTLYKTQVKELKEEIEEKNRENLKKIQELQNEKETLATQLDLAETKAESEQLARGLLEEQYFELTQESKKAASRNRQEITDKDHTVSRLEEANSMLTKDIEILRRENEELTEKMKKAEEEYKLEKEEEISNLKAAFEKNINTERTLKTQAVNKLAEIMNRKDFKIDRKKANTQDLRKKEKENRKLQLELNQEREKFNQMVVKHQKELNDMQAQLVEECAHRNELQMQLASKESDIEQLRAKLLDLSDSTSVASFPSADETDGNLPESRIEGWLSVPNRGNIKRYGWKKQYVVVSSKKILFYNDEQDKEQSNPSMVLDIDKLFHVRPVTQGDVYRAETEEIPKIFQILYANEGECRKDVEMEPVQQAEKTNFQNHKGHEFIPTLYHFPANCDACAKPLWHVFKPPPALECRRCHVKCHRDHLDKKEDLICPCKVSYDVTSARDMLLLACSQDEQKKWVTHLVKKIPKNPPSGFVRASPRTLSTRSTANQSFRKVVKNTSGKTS

Protein kinase C beta type (Homo sapiens), sequence (P05771 2-671 limits assumed): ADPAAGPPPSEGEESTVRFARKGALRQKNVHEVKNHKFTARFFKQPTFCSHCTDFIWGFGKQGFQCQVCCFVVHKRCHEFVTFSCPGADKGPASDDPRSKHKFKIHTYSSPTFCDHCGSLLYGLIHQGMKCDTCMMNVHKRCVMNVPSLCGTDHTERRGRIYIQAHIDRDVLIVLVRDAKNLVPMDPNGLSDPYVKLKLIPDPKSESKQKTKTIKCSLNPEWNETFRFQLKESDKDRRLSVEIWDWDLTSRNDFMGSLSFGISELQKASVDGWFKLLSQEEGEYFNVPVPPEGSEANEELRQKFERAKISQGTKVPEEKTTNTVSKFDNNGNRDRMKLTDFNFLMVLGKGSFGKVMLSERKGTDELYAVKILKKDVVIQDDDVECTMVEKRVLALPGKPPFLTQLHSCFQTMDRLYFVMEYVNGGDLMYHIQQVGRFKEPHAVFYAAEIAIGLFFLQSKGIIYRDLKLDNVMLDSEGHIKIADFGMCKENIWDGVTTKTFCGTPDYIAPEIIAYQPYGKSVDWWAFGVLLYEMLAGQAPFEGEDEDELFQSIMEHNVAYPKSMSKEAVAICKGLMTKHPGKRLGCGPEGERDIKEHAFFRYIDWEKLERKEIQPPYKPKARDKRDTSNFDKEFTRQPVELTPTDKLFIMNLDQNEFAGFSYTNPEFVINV
Protein kinase C theta type (Homo sapiens), sequence (Q04759 whole entry, looked up): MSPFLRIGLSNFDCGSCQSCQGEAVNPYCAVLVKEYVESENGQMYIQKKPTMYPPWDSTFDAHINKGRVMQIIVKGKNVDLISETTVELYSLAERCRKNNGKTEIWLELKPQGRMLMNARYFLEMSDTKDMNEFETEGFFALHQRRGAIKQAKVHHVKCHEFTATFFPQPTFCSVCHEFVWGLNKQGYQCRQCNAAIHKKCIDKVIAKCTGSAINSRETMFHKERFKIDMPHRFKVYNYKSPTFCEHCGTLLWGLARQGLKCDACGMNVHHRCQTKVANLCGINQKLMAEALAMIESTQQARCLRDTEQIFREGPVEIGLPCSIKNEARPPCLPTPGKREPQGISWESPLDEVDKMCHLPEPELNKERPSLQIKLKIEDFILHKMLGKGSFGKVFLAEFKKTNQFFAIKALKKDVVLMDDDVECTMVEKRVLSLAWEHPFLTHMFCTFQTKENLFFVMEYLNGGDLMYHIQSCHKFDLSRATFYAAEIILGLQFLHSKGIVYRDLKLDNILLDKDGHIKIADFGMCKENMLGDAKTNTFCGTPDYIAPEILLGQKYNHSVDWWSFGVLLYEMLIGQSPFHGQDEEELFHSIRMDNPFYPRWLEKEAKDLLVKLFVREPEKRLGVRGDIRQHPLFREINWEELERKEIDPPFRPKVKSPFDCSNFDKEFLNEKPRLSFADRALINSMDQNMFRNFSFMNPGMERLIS

Structure (SMILES) | inhibition [1] [%] | inhibition [2] [%] | inhibition [3] [%] | inhibition [4] [%] | inhibition [5] [%] | inhibition [6] [%] | inhibition [7] [%] | inhibition [8] [%] | inhibition [9] [%] | inhibition [10] [%] | inhibition [11] [%] | inhibition [12] [%] | inhibition [13] [%] | inhibition [14] [%] | inhibition [15] [%] | inhibition [16] [%] | inhibition [17] [%] | inhibition [18] [%] | inhibition [19] [%] | inhibition [20] [%]
O=C(Nc1n[nH]c2cc(-c3ccccc3)ccc12)C1CC1 | 1.52 | 2.86 | 3.51 | 2.7 | 1.97 | 1.8 | 3.32 | 4.43 | 5.64 | 4.79 | 5.1 | 5.75 | 6.47 | 3.2 | 3.14 | 1.66 | 2.57 | 1.37 | 0.63 | 1.2
O=C1Nc2ccccc2/C1=C/Nc1ccc(-n2cncn2)cc1 | 2.93 | 2.78 | 2.15 | 2.93 | 4.7 | 1.94 | 4.54 | 5.12 | 7.88 | 6.14 | 6.07 | 4.94 | 6.5 | 3.06 | 5.48 | 2.51 | 14.4 | 2.56 | 7.18 | 1.71
O=C(Nc1n[nH]c2cc(-c3cc(F)ccc3F)ccc12)C1CC1 | 1.94 | -0.39 | 2.69 | 1.32 | 1.51 | 1.71 | 4.18 | 2.95 | 3.73 | 3.73 | 4.95 | 3.61 | 3.98 | 3.55 | 4.78 | 2.47 | 5.6 | 1.14 | 1.88 | -0.49
